Measured values: PubChem BioAssay (Tox21)
Results filed as inconclusive are left out. Activity calls are given as the source filed them. Unless noted, calls follow the shape of the dose curve; as a rule, active = well fitted curve in the direction sought with a large enough effect in the repeat runs; inconclusive = weak or mixed curves; inactive = no such curve, though single readings can be large; an effect the other way counts as inactive or inconclusive.

Assays:
[1] = qHTS assay to identify small molecule agonists of the NFkB signaling pathway (AID 1159509; active = well fitted curve in the direction sought with a large enough effect in the signal ratio in the repeat runs, not every such curve was filed as active; the % refers to the signal ratio; also: series mostly up to about 61 µM)
Procedure, shortened: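 Pathway activation was measured in ME-180 cells stably expressing beta-lactamase under NF-kB response element control. Substrate cleavage was read as the 460/530 nm emission shift after 5 hr compound incubation.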

[2] = qHTS assay to identify small molecule agonists of the NFkB signaling pathway - cell viability counter screen (AID 1159515; calls by dose curve; also: series mostly up to about 61 µM; nearly all actives have a fitted effect of over 55% in size)
Procedure, shortened: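 Cells are seeded (2,000 NFkB-bla ME-180 per well), rested overnight, and dosed with DMSO-dissolved compounds for 5 hr at 37 C. Viability is then read by CellTiter-Glo luminescence after 30 min at room temperature.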

[3] = qHTS assay to identify small molecule agonists of the endoplasmic reticulum stress response signaling pathway (AID 1159516; active = well fitted activation curve with a large enough effect in the signal ratio in the repeat runs, not every such curve was filed as active; the % refers to the signal ratio)
Procedure, shortened: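 Cells are seeded at 1,500 per well and incubated overnight. Compounds in DMSO are added for 5 hr at 37 C, then beta-lactamase FRET substrate for 2 hr at room temperature, and fluorescence at 460 and 530 nm is measured.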

[4] = qHTS assay to identify small molecule agonists of the endoplasmic reticulum stress response signaling pathway - cell viability counter screen (AID 1159517; calls by dose curve;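 also: HeLa cells carrying an ER stress response element beta-lactamase reporter; series mostly up to about 61 µM; nearly all actives have a fitted effect of over 50% in size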)
Procedure, shortened: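 ESRE-bla HeLa cells (1,500/well) were plated overnight at 37 C and exposed to compounds for 5 hr. After the 2 hr beta-lactamase substrate read, CellTiter-Glo went into the same wells, and luminescence was read after 30 min at room temperature.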

[5] = qHTS assay to identify small molecule antagonists of the retinoid-related orphan receptor gamma (ROR-gamma) signaling pathway - cell viability counter screen (AID 1159520); also: nearly all actives have a fitted effect of over 50% in size
Procedure, shortened: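 Cytotoxicity was read from cellular ATP (CellTiter-Glo luminescence) after 16 hr at 37 C with 1 uM doxycycline induction. The inducer was added 2 hr after compound transfer to Tet-on ROR gamma CHO cells.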

[6] = biological target: Nuclear receptor ROR-gamma (Homo sapiens) (UniProt P51449); test: qHTS assay to identify small molecule antagonists of the retinoid-related orphan receptor gamma (ROR-gamma) signaling pathway (AID 1159521;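 also: CHO cells with doxycycline inducible ROR-gamma driving an RORE luciferase reporter; top concentration of the series differs between compounds; nearly all actives have a fitted effect of over 50% in size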)
Procedure, shortened: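 Luminescence readout (ONE-Glo, 30 min RT) after 16 h doxycycline induction; loss of signal scored as antagonism. CHO cells with TET-inducible RORγ and RORE-LUC reporter; compounds added 2 h before 1 uM final doxycycline.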

[7] = qHTS assay to identify small molecule agonists of the AP-1 signaling pathway - cell viability counter screen (AID 1159525; calls by dose curve; also: nearly all actives have a fitted effect of over 55% in size)
Procedure, shortened: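 Intracellular ATP by Cell Titer Glo luminescence (30 min, RT) in the same ME-180 AP-1-bla wells after the 5 h compound exposure at 37 °C. Normalised to tetra n-octyl ammonium bromide and DMSO controls.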

[8] = qHTS assay to identify small molecule agonists of the AP-1 signaling pathway (AID 1159526; calls by dose curve)
[9] = biological target: Retinoic acid receptor RXR-alpha (Homo sapiens) (UniProt P19793); test: qHTS assay to identify small molecule agonists of the RXR signaling pathway (AID 1159527; calls by dose curve; also: nearly all actives have a fitted effect of over 35% in size)
Procedure, shortened: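 Agonist mode; 9-cis retinoic acid positive control. HEK 293T UAS-bla reporter cells, 2% charcoal-stripped FBS, 16 hr compound exposure at 37 C/5% CO2. LiveBLAzer B/G FRET substrate 2 hr RT; ex 405, em 460/530 nm.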

[10] = qHTS assay to identify small molecule agonists of the RXR signaling pathway - cell viability counter screen (AID 1159529); also: series mostly up to about 77 µM; nearly all actives have a fitted effect of over 50% in size
Procedure, shortened: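 Luminescence from CellTiter-Glo (30 min, RT) measured viability in the same wells as the beta-lactamase reporter readout. Cells: GeneBLAzer RXR-alpha HEK 293T, 2% charcoal-stripped FBS. Compound exposure 16 hr, 37 C.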

[11] = qHTS assay to identify small molecule antagonists of the retinoid acid receptor (RAR) signaling pathway - cell viability counter screen (AID 1159551); also: nearly all actives have a fitted effect of over 35% in size
Procedure, shortened: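 Cells (C3RL4) are plated, incubated overnight, dosed with compound in DMSO, then given retinol at 1 uM final. After 6 h at 37 C, CellTiter-Glo is added and luminescence read following 30 min at room temperature.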

[12] = qHTS assay to identify small molecule antagonists of the retinoic acid receptor (RAR) signaling pathway (AID 1159552; also: nearly all actives have a fitted effect of over 50% in size)
Procedure, shortened: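 Luminescence from a RARE luciferase reporter in C3RL4 cells served as read-out. Cells received compounds together with 1 uM final retinol and incubated 6 hr at 37 C before detection reagent was added for 30 min at room temperature.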

[13] = qHTS assay to identify small molecule agonists of the retinoic acid receptor (RAR) signaling pathway (AID 1159553)
Procedure, shortened: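 Seed C3RL4 reporter cells at 1,000 per well and incubate overnight at 37 C. Add compounds in DMSO, incubate 6 hr. Add luciferase reagent, wait 30 min at room temperature, read luminescence.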

[14] = qHTS assay to identify small molecule agonists of the vitamin D receptor (VDR) signaling pathway - cell viability counter screen (AID 743224)
Procedure, shortened: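 Cells: VDR-bla, 2,000/well, settled 4 h. Treatment: compounds in DMSO, 16 h, 37C/5% CO2. Readout: CellTiter-Glo luminescence after 30 min RT.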

[15] = qHTS assay to identify small molecule antagonists of the vitamin D receptor (VDR) signaling pathway - cell viability counter screen (AID 743225); also: nearly all actives have a fitted effect of over 50% in size
Procedure, shortened: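 Viability counter screen run in the same wells as the beta-lactamase reporter assay: HEK 293T VDR-UAS-bla cells, 16 h compound exposure at 37C with 3 nM (final) 1-alpha,25-dihydroxyvitamin D3. CellTiter-Glo luminescence, 30 min, room temperature.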

[16] = qHTS assay to identify small molecule antagonists of the estrogen related receptor (ERR) signaling pathway - cell viability counter screen (AID 1224818); also: series mostly up to about 46 µM
Procedure, shortened: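 ERR cells, 2,000/well; 6 h settle at 37 C/5% CO2; compound pin transfer (DMSO); 17.5 h at 37 C; CellTiter-Fluor, 30 min, fluorescence read.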

[17] = qHTS assay to identify small molecule antagonists of the estrogen related receptor (ERR) signaling pathway (AID 1224819)
Procedure, shortened: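 qHTS in ERR cells, 2,000/well, 1536 format. Cpd (DMSO) added after 6 h settle, 18 h 37 C. One-Glo luminescence, 30 min RT.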

[18] = qHTS assay to identify small molecule agonists of the estrogen related receptor (ERR) signaling pathway (AID 1224820)
Procedure, shortened: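 An ERR cell line provided by NTP was seeded at 2,000 cells per well and allowed to settle for 6 h before compounds in DMSO were added. After 18 h at 37 C, luciferase activity was measured by One-Glo luminescence.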

[19] = tested on: estrogen-related receptor alpha (ERRalpha) with PGC-1alpha coactivator, human; test: qHTS assay to identify small molecule antagonists of the estrogen related receptor signaling pathway with the pleiotropic PPARgamma coactivator (PGC) (AID 1224821; calls by dose curve)
Procedure, shortened: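 A PGC/ERR cell line supplied by NTP is seeded, allowed 6 h at 37 C, and treated with test compounds in DMSO for 18 h. Signal is then measured as luciferase luminescence using One-Glo.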

[20] = qHTS assay to identify small molecule antagonists of the estrogen related receptor signaling pathway with the pleiotropic PPARgamma coactivator (PGC) cell viability counter screen (AID 1224822;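 also: series mostly up to about 46 µM; viability read after 17.5 h compound exposure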)
Procedure, shortened: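 Multiplexed viability counter screen run in PGC/ERR cells treated with compounds for 17.5 h at 37 C; live-cell protease signal measured by CellTiter-Fluor fluorescence.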

Measured: Potency

Retinoic acid receptor RXR-alpha (Homo sapiens), sequence (P19793 whole entry, looked up): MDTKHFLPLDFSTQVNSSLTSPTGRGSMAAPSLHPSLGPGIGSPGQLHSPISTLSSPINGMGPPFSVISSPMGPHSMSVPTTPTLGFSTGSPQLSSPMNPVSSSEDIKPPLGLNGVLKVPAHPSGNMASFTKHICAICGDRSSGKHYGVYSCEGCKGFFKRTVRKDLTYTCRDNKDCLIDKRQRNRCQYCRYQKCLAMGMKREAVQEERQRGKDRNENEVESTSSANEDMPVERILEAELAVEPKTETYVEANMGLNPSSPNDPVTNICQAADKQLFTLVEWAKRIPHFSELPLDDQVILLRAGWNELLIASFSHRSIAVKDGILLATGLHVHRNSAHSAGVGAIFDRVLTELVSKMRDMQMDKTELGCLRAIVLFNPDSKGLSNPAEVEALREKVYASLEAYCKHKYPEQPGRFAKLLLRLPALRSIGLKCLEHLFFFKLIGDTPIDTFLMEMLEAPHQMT

C=C(Cl)CCl
not listed: [14] | [15] | [16] | [17] | [18] | [19] | [20]
inactive: all other assays above

C=CCN1CC[C@]23CCCC[C@H]2[C@H]1Cc1ccc(O)cc13
not listed: [13] | [14] | [15] | [16] | [17] | [18] | [19] | [20]
inactive: all other assays above

CC(C)[C@]12CC(=O)[C@H](C)[C@H]1C2
not listed: [15] | [16] | [17] | [18] | [19] | [20]
inactive: all other assays above

COC(=O)c1ccccc1CS(=O)(=O)NC(=O)Nc1nc(OC)cc(OC)n1
not listed: [15] | [16] | [17] | [18] | [19] | [20]
inactive: all other assays above

CC(C)N(Cc1ccccc1)C(=O)C(C)(C)C
not listed: [15] | [16] | [17] | [18] | [19] | [20]
inactive: all other assays above

O=C(O)C(Cl)Br (stereo not given)
not listed: [15] | [16] | [17] | [18] | [19] | [20]
inactive: all other assays above

CC[C@@H](CO)NC(=O)[C@@H]1C=C2c3cccc4c3c(cn4C)C[C@H]2N(C)C1
inactive: all assays above

O=P(O)(O)c1ccccc1
not listed: [15] | [16] | [17] | [18] | [19] | [20]
inactive: all other assays above
